Some test systems named below: T-47D breast; BT-549 breast; MDA-MB-435 melanoma; SW-620 colon; MCF7 breast; HCT-116 colon; HCC-2998 colon; KM12 colon.
Holding throughout (test): NCI-60 one-dose screen, 48 h (100 = growth as untreated, 0 = no growth, -100 = all killed)
Holding throughout (conditions): 10 µM unless noted

This is an account of results in PubChem BioAssay (NCI).

The panel holds about 83,000 compounds, 20% with a hit somewhere; the sample as a whole holds those more often.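 Step 1: grow cells in 96-well plates. Step 2: add test compound at a single concentration. Step 3: incubate 48 h. Step 4: record percent growth.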 Unmarked numbers belong to inactive results. Activity calls are given as the source filed them. The calls were made as follows: active = growth percent below 10; inactive = the rest.

Take `COc1cc2nc(-c3ccc(C(F)(F)F)cc3)cc(OCCN3CCC(O)CC3)c2cc1OC`: the growth is 74.9% in the assay on T-47D breast; 52.3% in the assay on BT-549 breast; 94.4% in the assay on MDA-MB-435 melanoma; 91.8% in the assay on SW-620 colon; 93.1% with MCF7 breast; 55.3% in the assay with HCT-116 colon. Moreover, the growth is 77.9% in the assay on HCC-2998 colon and 86.8% in the assay on KM12 colon.

Take `COc1ccc(C2CC(c3cccc(Nc4ccncc4)c3)=NN2c2ccccc2)cc1` (stereo unspecified): the growth is 68.9% with T-47D breast; -16.1% (active) with BT-549 breast; -57% (active) in the assay on MDA-MB-435 melanoma; 8.74% (active) with MCF7 breast; 1.38% (active) in the assay on HCT-116 colon; -52.5% (active) in the assay on HCC-2998 colon. For the same compound, the growth in the assay with KM12 colon is -18.1% (active).

Consider `COc1cc2oc(-c3cccc(C(=O)Nc4ccc(Cl)cc4)c3)cc(=O)c2c(OC)c1OC`, for which the growth in the assay on T-47D breast is 24.2%; with BT-549 breast, 38.5%; in the assay on MDA-MB-435 melanoma it was 37.5%; with SW-620 colon, 50.4%; with MCF7 breast, 17.2%; with HCT-116 colon, 15.3%. Also, the results for the growth in the assay with HCC-2998 colon and in the assay with KM12 colon were 22.6% and 26.3%, respectively.

In the case of `O=C(N/N=C/c1ccc(F)cc1)c1ccccc1Nc1cccc(C(F)(F)F)c1`, the growth in the assay with T-47D breast was 88.2%; in the assay on BT-549 breast, 105%; in the assay on MDA-MB-435 melanoma, 100%; in the assay on SW-620 colon, 96%; with MCF7 breast, 106%; with HCT-116 colon it was 111%. Also, the growth was 107% in the assay with HCC-2998 colon and 91.4% with KM12 colon.

Turning to `CC(=O)c1c[nH]c2ccc(-c3ccnc(Nc4ccc(NC(=O)c5cccc(F)c5)c(CN5CCOCC5)c4)n3)cc12`, the growth was -5.6% (active) in the assay with T-47D breast; -7.43% (active) in the assay with BT-549 breast; -6.37% (active) in the assay with MDA-MB-435 melanoma; 0.335% (active) with SW-620 colon; -0.0693% (active) in the assay on MCF7 breast; 2.26% (active) with HCT-116 colon. Also, the growth with HCC-2998 colon was 1.41% (active); with KM12 colon it was -7.43% (active).

Take `CC1=CC2(C)/C=C(C)/C=C\CC(O)/C=C3/C=CC(=C4C(=O)OC2(CC1C)C4=O)OC3` (stereo unspecified): the growth in the assay on T-47D breast was -33.9% (active); in the assay on BT-549 breast it was -17.1% (active); with MDA-MB-435 melanoma it was -50.1% (active); in the assay on SW-620 colon it was -88.5% (active); in the assay on MCF7 breast, -21.9% (active); in the assay on HCT-116 colon, -100% (active). Besides, in the assay on KM12 colon, the growth is 10.2%.

For the compound `N#Cc1c(Nc2ccccc2)nn2cc(-c3nc4ccccc4s3)c(N)nc12`, the growth was 68.9% with T-47D breast; 67.2% with BT-549 breast; 93.6% with MDA-MB-435 melanoma; 72.2% in the assay on SW-620 colon; 63.3% in the assay with MCF7 breast; 76.4% in the assay with HCT-116 colon. The growth is 88% with HCC-2998 colon and 88.2% with KM12 colon.

On to `C[C@H]1[C@H](C)CC[C@]2(CO)CC[C@]3(C)C(=CC[C@@H]4[C@@]5(C)Cc6c([nH]c7ccccc67)C(C)(C)[C@@H]5CC[C@]43C)[C@H]12`, for which the growth was 68.3% with T-47D breast; 85.2% in the assay on BT-549 breast; 90.3% in the assay on MDA-MB-435 melanoma; 96.2% with SW-620 colon; 74.1% in the assay with MCF7 breast; 61.5% in the assay on HCT-116 colon. The results for the growth in the assay on HCC-2998 colon and with KM12 colon were 86% and 73.8%, respectively.

In the case of `O=S(=O)(NCCNc1nccc(-c2c(-c3cccc(F)c3)nc3occn23)n1)c1cccc2ccccc12`, the growth was 29.9% in the assay on T-47D breast; 78.3% in the assay on BT-549 breast; 32.8% in the assay on MDA-MB-435 melanoma; 27.8% with MCF7 breast; 36.1% in the assay on HCT-116 colon; 79.7% in the assay with HCC-2998 colon.

Consider `CCc1c(Nc2ccc(C)cc2)nc(N)[nH]c1=O`, for which the growth was 96.4% in the assay with T-47D breast; 101% in the assay with BT-549 breast; 106% in the assay on MDA-MB-435 melanoma; 109% with SW-620 colon; 93.7% in the assay with MCF7 breast; 98.6% in the assay on HCT-116 colon. In addition, the growth in the assay on KM12 colon is 102%.

For `COc1ccc(C(=O)/C=C/c2ccc(OCc3ccccc3)c(OC)c2)cc1OC`, the growth is 47.4% with T-47D breast; 51.8% with BT-549 breast; 61% in the assay on MDA-MB-435 melanoma; 12.9% in the assay on SW-620 colon; 22.5% in the assay on MCF7 breast; 18.2% in the assay on HCT-116 colon. Besides, the growth in the assay with KM12 colon was 36.5%.

As for `O=CNc1cc(Cl)cc(Cl)c1`, the growth with T-47D breast is 100%; in the assay with BT-549 breast, 99.4%; with MDA-MB-435 melanoma, 107%; with SW-620 colon it was 103%; with MCF7 breast it was 98.3%; in the assay on HCT-116 colon, 100%. In addition, the growth in the assay with KM12 colon is 101%.

In the case of `CC(C)Cc1ccc(C(C)C(=O)NCc2ccc(Cn3c(=O)sn(-c4ccc(Cl)cc4)c3=O)cc2)cc1` (stereo unspecified), the growth in the assay on T-47D breast is 54.9%; in the assay on BT-549 breast, 95.1%; with MDA-MB-435 melanoma, 84.8%; in the assay on MCF7 breast, 66.9%; in the assay with HCT-116 colon it was 75.6%; in the assay with HCC-2998 colon, 96.2%. Also, the growth in the assay on KM12 colon is 69.8%.

As to `CC(O)(CO)c1ccccc1` (stereo unspecified), the growth was 102% in the assay with T-47D breast; 93.6% in the assay with BT-549 breast; 99.1% in the assay on MDA-MB-435 melanoma; 103% with SW-620 colon; 98.7% with MCF7 breast; 98.3% in the assay with HCT-116 colon. Besides, the growth in the assay with KM12 colon is 103%.

With `CN1CCN(c2cnc(C(=O)Nc3cc(F)cc4cccnc34)cn2)CC1`, the growth in the assay on T-47D breast is 28.5%; with BT-549 breast it was 62.2%; with MDA-MB-435 melanoma, 74.5%; in the assay with SW-620 colon it was 39.6%; with MCF7 breast, 9.71% (active); in the assay with HCT-116 colon it was 9.87% (active). Further, the growth in the assay on HCC-2998 colon was 93%; in the assay with KM12 colon, 95%.

On to `O=C(N/N=C/c1ccc(O)c(O)c1)c1sc2ccccc2c1Cl`, for which the growth in the assay with T-47D breast is 62.3%; in the assay on BT-549 breast, 84.4%; in the assay with MDA-MB-435 melanoma, 88.7%; in the assay on MCF7 breast it was 54.4%; in the assay on HCT-116 colon, 80%; with HCC-2998 colon it was 96.5%. In addition, in the assay with KM12 colon, the growth was 89%.

On to `COc1ccc2c(/C=C3/C(=O)NC(=S)NC3C)cc(=O)oc2c1` (stereo unspecified), for which the growth was 88% with T-47D breast; 103% in the assay with BT-549 breast; 102% with MDA-MB-435 melanoma; 103% in the assay on SW-620 colon; 90.1% with MCF7 breast; 95.6% with HCT-116 colon. In addition, the growth in the assay on HCC-2998 colon was 96%; in the assay with KM12 colon it was 99.7%.
